PubChem BioAssay AID493185 (National Center for Advancing Translational Sciences (NCATS), 2011)
Activity calls are given as the source filed them. Entries that show only a call come without a potency. Calls follow the shape of the dose curve; as a rule, active = well fitted activation curve with a large enough effect; inconclusive = small, poorly fitted or top-dose-only effect; inactive = no such curve, though single readings can be large or run the other way.
Potency is read from the fitted curve at half-maximal effect.

Test: Counterscreen for Identifying a Potential Treatment of Ataxia-Telangiectasia: Hit Validation
Details: cell-free AlphaLISA/AlphaScreen artifact counterscreen, PBS only, no cells; series mostly up to 76.9 µM
Method in brief: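 Without cells, compounds at up to 76.7 uM final were combined with premixed anti-pKAP1/anti-KAP1 AlphaLISA bead reagents, protease inhibitors and lysis buffer; signal read after 6 hr at 25C to flag assay-platform artifacts.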
In the case of `COc1ccc(C(CNC(=O)C(Cc2ccccc2)NC(N)=O)N(C)C)cc1` (stereo not given), the Potency is reported as “inactive”.
For `CCN(CC)c1ccc2cc(-c3nc4ccccc4[nH]3)c(=O)oc2c1`, the Potency was 4.63 µM (active).
With `CCN(c1ccccc1)S(=O)(=O)c1ccc(Cl)c(C(=O)N(CC2CCCO2)C2CCS(=O)(=O)C2)c1` (stereo not given) the Potency was “inactive”.
With `CS(=O)(=O)c1ccc(-c2csc(-c3cccnc3)n2)cc1` the Potency was “inactive”.
With `COc1cc(CCC(=O)OCC(=O)N2CCc3ccccc32)cc(OC)c1OC` the Potency was “inactive”.
For `COc1ccc2nc(NCCCNC(=O)c3cc(OC)c(OC)c(OC)c3)c(C#N)cc2c1`, the Potency was 29.2 µM (active).
In the case of `O=C1NC(NS(=O)(=O)c2ccc(Cl)cc2)(C(F)(F)F)C(=O)N1CCc1ccccc1` (stereo not given), the Potency is reported as “inactive”.
In the case of `COc1cc(CCC(C)NCc2ccccc2)ccc1O` (stereo not given), the Potency is reported as “inactive”.
With `CN(C)S(=O)(=O)c1cccc(C(=O)N=C2N=C3C=CC(Cl)=CN3Cc3ccccc32)c1` the Potency was “inactive”.
For `Cc1ccc(C(=O)Nc2sc3c(c2C(=O)O)CCCCC3)o1`, the Potency was “inactive”.
With `COc1ccc(OC)c(C2CC(c3ccccc3)=NN2C(=S)Nc2ccccc2)c1` (stereo not given) the Potency was “inactive”.
For `COc1ccc(CNC(=O)CN2C(=O)CSc3ccc(S(=O)(=O)N4CCOCC4)cc32)c(OC)c1`, the Potency was “inactive”.
For `CCCCn1c2c(c(=N)c3ccccc31)CCC2`, the Potency was “inactive”.
With `Cn1cnc([N+](=O)[O-])c1SCCO` the Potency was “inactive”.
With `COC(=O)Cc1ccc(NC(=S)NCCSc2ccc(Cl)cc2)cc1` the Potency was “inactive”.
In the case of `CC1=NN(C(C#N)c2ccc([N+](=O)[O-])cc2)C(C)(C)C1` (stereo not given), the Potency is reported as “inactive”.
In the case of `COc1ccc2c(c1)c(N=NC(N)=S)c(O)n2CC(=O)c1ccccc1`, the Potency is reported as “inactive”.
For `CCOc1ccccc1CNC(=O)Cn1c(=O)oc2ccccc21`, the Potency was “inactive”.
With `CCN(CC)S(=O)(=O)c1ccc(Cl)c(NC(=O)CCCCl)c1` the Potency was “inactive”.
For `CC1CC(C)CN(S(=O)(=O)c2ccc(C(=O)NCCCn3ccnc3)cc2)C1` (stereo not given), the Potency was “inactive”.
With `COc1cccc(CN(C)CC(=O)NCc2ccc(F)cc2)c1OC` the Potency was “inactive”.
In the case of `Cc1ccc(OCC(=O)N(Cc2cccs2)C2CCS(=O)(=O)C2)cc1C` (stereo not given), the Potency is reported as “inactive”.
For `COc1ccc(CCn2c(S)nc3ccccc3c2=O)cc1`, the Potency was “inactive”.
In the case of `O=C(O)c1ccc(-c2nc3ccccc3s2)o1`, the Potency is reported as “inactive”.
In the case of `Cc1ccc(NC(=O)Nc2cccnc2)cc1NC(=O)Nc1cccnc1`, the Potency is reported as “inactive”.
With `COc1ccccc1Nc1nc(NCCCN(C)C)nc(N)c1[N+](=O)[O-]` the Potency was “inactive”.
With `COC(=O)Cn1ccc2cc(S(=O)(=O)N3CCCCC3)ccc21` the Potency was “inactive”.
For `C=C(C)n1c(=O)n(Cc2ccccc2C)c2ccccc21`, the Potency was “inactive”.
For `O=C(Nc1cccc([N+](=O)[O-])c1)N1CCCc2ccccc21`, the Potency was “inactive”.
In the case of `O=C(CN1C(=O)c2cccc([N+](=O)[O-])c2C1=O)NCc1ccccc1`, the Potency is reported as “inactive”.
In the case of `O=c1c(-c2ccc(Cl)cc2)c[nH]n1-c1ccccc1`, the Potency is reported as “inactive”.
In the case of `CCN1CCN(c2oc(COc3ccc(Cl)cc3)nc2C#N)CC1`, the Potency is reported as “inactive”.
With `O=C(CSc1ccccn1)N/N=C/C=C/c1ccccc1` the Potency was “inactive”.
In the case of `O=C(C[n+]1cccc2ccccc21)c1ccc(NC(=O)c2ccccc2)cc1`, the Potency is reported as “inactive”.
In the case of `Cc1ccc(-c2noc(CCC(=O)NC3CCN(Cc4ccccc4)CC3)n2)cc1`, the Potency is reported as “inactive”.
In the case of `CCOc1cccc(C(=O)Nc2ccccc2N2CCN(C(=O)C(C)C)CC2)c1`, the Potency is reported as “inactive”.
For `CC(=O)Nc1ccc(NC2=C(Cl)C(=O)c3ccccc3C2=O)cc1`, the Potency was “inactive”.
For `CC1=NOC2(C1)N(C)c1ccccc1C2(C)C` (stereo not given), the Potency was “inactive”.
With `Cc1nn(C)c(Cl)c1CN1CCN(C2CCCC2)C(CCO)C1` (stereo not given) the Potency was “inactive”.
In the case of `Cc1[nH]c2c(C)cccc2c1CN1CCC(CO)(Cc2ccccc2)CC1`, the Potency is reported as “inactive”.
